Assay in all cases: relative enzymatic activity vs untreated control (fraction); higher = less inhibition
What all share (details): 100 µM; incubation time: 2 h at 37 C

One assay concerns DNA gyrase. The procedure:
(§1)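 In vitro enzymatic inhibition assays (ProFoldin kits) for 12 purified essential E. coli enzymes or complexes, each treated with 218 active antibacterial compounds at 100 µM for 2 h at 37°C. Read-outs were fluorescence or absorbance (phosphate detection, dye binding), converted to activity via standard curves and expressed relative to untreated DMSO controls.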

In another assay the target is DNA helicase (UniProt P0ACB1). The procedure: as §1
In the next assay the target is DNA ligase (UniProt B1XA82). The procedure:
as §1

The next assay deals with DNA polymerase (UniProt P10443). The procedure: as §1
Another assay has as its target DNA primase (UniProt P0ABS7). The method, then: as §1
A further assay has as its target GlmU (UniProt A7ZTU1). The procedure: as §1
A further assay addresses Guanlyate kinase (UniProt Q0TBG1). The procedure: as §1
The next assay deals with MurA (UniProt Q3YX52). The procedure:
as §1

The target in another assay is T1, MurD (UniProt P14900).
T1 sequence (whole entry): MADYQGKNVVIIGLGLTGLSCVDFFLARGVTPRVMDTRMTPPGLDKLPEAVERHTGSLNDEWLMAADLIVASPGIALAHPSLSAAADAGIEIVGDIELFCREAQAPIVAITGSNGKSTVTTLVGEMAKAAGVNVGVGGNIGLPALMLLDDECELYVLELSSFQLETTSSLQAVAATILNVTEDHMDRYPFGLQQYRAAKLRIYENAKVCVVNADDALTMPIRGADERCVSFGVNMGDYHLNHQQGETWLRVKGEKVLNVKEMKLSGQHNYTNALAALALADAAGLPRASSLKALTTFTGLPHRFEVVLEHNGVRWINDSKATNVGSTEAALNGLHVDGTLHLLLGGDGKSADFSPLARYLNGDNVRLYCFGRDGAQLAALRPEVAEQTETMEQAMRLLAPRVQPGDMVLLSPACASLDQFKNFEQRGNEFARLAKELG
The procedure: as §1

The target of a further assay is T2, MurF (UniProt P11880).
T2 sequence (whole entry): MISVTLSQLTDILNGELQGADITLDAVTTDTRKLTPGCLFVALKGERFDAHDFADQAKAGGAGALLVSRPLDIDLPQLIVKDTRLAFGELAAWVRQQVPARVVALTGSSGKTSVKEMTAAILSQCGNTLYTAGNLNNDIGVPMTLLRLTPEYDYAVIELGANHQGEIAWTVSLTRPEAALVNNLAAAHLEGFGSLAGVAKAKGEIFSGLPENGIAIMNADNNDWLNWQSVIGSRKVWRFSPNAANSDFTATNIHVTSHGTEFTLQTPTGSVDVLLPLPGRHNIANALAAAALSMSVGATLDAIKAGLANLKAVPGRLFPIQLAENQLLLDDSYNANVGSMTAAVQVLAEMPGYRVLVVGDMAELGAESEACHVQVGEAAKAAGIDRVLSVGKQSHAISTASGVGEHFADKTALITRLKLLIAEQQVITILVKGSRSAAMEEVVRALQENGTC
The procedure: as §1

The next assay relates to RNA polymerase. The procedure: as §1

± gives the standard deviation of the averaged measurements.

Sequence of MurA (Q3YX52 whole entry): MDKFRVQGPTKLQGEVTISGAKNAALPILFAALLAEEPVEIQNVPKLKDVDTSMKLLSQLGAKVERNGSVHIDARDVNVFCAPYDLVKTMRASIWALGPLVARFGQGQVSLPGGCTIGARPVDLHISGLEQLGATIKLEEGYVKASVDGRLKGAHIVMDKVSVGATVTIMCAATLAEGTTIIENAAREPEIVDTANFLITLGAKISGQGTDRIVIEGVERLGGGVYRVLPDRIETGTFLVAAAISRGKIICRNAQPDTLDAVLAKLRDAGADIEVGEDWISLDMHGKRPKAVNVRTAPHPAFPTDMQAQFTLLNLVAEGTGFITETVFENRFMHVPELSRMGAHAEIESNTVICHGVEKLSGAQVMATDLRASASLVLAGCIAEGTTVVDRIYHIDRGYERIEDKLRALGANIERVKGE
Sequence of DNA ligase (B1XA82 whole entry): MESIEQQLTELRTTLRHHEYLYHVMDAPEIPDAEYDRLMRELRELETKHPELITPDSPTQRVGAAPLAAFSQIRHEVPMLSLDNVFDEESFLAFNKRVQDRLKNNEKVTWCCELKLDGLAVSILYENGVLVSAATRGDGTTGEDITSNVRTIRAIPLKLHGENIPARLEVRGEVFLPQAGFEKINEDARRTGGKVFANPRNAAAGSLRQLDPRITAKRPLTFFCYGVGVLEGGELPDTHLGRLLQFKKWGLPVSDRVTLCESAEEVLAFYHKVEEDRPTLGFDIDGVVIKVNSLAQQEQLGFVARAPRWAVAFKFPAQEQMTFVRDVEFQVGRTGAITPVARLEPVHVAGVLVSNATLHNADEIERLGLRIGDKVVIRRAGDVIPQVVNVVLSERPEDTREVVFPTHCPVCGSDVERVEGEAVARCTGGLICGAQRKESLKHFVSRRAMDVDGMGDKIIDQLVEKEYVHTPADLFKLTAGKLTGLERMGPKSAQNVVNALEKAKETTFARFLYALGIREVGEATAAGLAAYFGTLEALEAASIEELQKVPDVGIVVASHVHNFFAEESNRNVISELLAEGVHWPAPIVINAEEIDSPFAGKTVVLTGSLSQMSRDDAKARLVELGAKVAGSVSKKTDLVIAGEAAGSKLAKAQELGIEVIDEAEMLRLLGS
Sequence of Guanlyate kinase (Q0TBG1 whole entry): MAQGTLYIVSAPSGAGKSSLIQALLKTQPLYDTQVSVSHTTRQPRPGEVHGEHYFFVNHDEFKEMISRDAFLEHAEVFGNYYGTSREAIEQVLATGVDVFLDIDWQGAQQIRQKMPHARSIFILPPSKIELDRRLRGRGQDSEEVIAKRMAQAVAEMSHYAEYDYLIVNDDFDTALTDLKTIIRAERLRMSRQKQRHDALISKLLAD
Sequence of DNA helicase (P0ACB1 whole entry): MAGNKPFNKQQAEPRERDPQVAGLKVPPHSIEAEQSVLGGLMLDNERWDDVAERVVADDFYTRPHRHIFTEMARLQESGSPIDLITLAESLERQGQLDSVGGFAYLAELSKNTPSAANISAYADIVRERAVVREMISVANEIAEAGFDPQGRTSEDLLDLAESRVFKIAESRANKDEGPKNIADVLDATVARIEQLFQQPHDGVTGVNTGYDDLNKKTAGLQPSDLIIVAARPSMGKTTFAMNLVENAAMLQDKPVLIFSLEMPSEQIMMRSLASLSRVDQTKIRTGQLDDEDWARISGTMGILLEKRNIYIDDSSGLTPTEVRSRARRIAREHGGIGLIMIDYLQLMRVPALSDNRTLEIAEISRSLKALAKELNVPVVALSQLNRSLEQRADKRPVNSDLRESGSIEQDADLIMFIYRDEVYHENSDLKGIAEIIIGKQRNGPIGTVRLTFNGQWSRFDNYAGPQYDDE
Sequence of DNA primase (P0ABS7 whole entry): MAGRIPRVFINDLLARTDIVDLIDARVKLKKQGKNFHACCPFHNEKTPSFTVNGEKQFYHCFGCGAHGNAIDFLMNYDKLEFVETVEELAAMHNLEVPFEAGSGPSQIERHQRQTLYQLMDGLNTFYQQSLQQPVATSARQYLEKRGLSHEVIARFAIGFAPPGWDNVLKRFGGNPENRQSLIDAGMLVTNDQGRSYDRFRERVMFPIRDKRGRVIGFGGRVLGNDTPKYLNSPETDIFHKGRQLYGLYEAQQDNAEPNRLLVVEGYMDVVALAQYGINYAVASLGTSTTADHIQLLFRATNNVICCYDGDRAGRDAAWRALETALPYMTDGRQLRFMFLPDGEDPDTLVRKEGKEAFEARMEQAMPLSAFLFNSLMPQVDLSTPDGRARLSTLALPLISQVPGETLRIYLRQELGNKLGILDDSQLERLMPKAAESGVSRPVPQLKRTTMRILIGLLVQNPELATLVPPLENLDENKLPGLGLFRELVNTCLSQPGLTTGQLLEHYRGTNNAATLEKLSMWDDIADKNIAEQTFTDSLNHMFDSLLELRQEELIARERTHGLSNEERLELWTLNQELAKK
Sequence of GlmU (A7ZTU1 whole entry, looked up): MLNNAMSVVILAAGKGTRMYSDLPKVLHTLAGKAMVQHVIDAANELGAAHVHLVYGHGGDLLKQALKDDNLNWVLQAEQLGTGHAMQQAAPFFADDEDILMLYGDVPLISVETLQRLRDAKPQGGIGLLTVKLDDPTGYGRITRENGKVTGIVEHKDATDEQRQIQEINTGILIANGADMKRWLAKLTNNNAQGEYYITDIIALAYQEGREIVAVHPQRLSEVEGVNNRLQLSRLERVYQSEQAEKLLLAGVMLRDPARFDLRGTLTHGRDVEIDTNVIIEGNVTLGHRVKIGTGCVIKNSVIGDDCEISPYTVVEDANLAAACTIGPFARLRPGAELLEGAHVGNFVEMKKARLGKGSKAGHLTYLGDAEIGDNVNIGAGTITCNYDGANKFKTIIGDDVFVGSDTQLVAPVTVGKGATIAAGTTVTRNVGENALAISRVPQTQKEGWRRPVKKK
Sequence of DNA polymerase (P10443 whole entry): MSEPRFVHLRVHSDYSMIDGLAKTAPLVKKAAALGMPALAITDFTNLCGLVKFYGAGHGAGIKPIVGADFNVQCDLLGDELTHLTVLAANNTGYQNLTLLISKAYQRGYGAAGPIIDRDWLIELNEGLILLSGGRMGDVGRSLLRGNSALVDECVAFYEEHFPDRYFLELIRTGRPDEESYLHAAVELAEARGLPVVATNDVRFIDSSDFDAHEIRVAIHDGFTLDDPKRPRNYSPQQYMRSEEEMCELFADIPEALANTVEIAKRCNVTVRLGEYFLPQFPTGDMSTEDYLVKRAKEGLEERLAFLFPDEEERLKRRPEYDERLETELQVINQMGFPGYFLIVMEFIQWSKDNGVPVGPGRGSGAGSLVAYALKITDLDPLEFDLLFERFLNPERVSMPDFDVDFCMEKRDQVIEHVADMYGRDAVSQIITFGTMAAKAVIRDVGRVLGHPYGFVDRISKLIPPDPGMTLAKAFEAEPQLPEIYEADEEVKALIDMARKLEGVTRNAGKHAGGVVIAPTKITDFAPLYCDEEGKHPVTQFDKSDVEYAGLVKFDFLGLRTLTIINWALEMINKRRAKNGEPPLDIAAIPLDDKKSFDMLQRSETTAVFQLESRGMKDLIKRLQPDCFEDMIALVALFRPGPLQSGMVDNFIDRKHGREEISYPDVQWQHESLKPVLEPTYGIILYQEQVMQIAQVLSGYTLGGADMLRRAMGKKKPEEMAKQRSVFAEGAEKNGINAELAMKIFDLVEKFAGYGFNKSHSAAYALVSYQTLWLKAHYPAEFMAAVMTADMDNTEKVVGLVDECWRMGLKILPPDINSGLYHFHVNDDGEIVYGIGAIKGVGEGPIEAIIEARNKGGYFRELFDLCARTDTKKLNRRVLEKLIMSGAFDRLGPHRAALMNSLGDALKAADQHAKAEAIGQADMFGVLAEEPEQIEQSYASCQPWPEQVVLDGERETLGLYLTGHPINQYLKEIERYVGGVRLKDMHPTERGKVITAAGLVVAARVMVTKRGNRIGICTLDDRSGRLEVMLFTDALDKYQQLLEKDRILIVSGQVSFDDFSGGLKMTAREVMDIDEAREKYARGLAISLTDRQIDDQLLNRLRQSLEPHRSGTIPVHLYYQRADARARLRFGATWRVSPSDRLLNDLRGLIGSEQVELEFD

For `CCC1OC(=O)C(C)C(=O)C(C)C(OC2OC(C)CC(N(C)C)C2O)C(C)(OC)CC(C)C(=O)C(C)C2N(CCCCn3cnc(-c4cccnc4)c3)C(=O)OC12C` (stereo not drawn), the relative enzymatic activity with DNA gyrase stood at 0.862 ± 0.39; with DNA helicase it was 0.396 ± 0.024; with DNA ligase, 1.1 ± 0.3; with DNA polymerase it was 1.24 ± 0.3; with DNA primase, 0.854 ± 0.012; with GlmU, 0.9359 ± 0.0057. The relative enzymatic activity was found to be 0.967 ± 0.099 with Guanlyate kinase; 0.668 ± 0.05 in the assay with MurA; 0.525 ± 0.34 in the assay with MurD; 0.799 ± 0.13 in the assay with MurF; 0.822 ± 0.037 in the assay on RNA polymerase.
Turning to `CN(C)c1ccc(O)c2c1CC1CC3C(N(C)C)C(O)=C(C(N)=O)C(=O)C3(O)C(O)=C1C2=O.Cl` (stereo not drawn), the relative enzymatic activity was determined as 0.541 ± 0.071 in the assay with DNA gyrase; 0.129 ± 0.0081 with DNA helicase; 0.831 ± 0.21 in the assay with DNA ligase; 0.908 ± 0.4 in the assay with DNA polymerase; 0.4515 ± 0.0044 with DNA primase; 0.955 ± 0.066 in the assay with GlmU. In addition, the relative enzymatic activity with Guanlyate kinase was determined as 0.577 ± 0.027; with MurA, 0.0902 ± 0.0036; in the assay with MurD it was 0.602 ± 0.4; with MurF, 0.939 ± 0.18; in the assay on RNA polymerase, 0.184 ± 0.083.
On to `Nc1ncn(C2OC(CO)C(O)C2O)c(=O)n1` (stereo not drawn), for which the relative enzymatic activity in the assay with DNA gyrase was determined as 0.722 ± 0.32; with DNA helicase, 0.653 ± 0.16; with DNA ligase it was 1.318 ± 0.003; with DNA polymerase, 1.27 ± 0.31; in the assay with DNA primase, 0.709 ± 0.21; with GlmU it was 1.14 ± 0.13. In addition, the relative enzymatic activity in the assay with Guanlyate kinase is 0.934 ± 0.14; with MurA it was 0.786 ± 0.13; in the assay with MurD, 0.61 ± 0.4; in the assay with MurF it was 0.987 ± 0.21; in the assay on RNA polymerase it was 1.01 ± 0.18.
As for `O=C(O)P(=O)(O)O`, the relative enzymatic activity in the assay on DNA gyrase turned out to be 0.105 ± 0.15; with DNA helicase, 0.549 ± 0.16; with DNA ligase it was 0.871 ± 0.14; with DNA polymerase, 0.703 ± 0.39; with DNA primase, 0.775 ± 0.04; with GlmU, 1 ± 0.014. The relative enzymatic activity in the assay with Guanlyate kinase was 0.914 ± 0.092; with MurA, 0.79 ± 0.12; in the assay with MurD, 0.6 ± 0.4; in the assay with MurF it was 0.945 ± 0.24; in the assay with RNA polymerase, 0.8 ± 0.14.
For the compound `CC1C(NC(=O)C(=NOC(C)(C)C(=O)O)c2csc(N)n2)C(=O)N1S(=O)(=O)O` (stereo not drawn), the relative enzymatic activity was 0.879 ± 0.42 in the assay with DNA gyrase; 0.582 ± 0.14 with DNA helicase; 1.36 ± 0.2 in the assay with DNA ligase; 0.711 ± 0.38 with DNA polymerase; 0.832 ± 0.01 in the assay with DNA primase; 0.903 ± 0.016 with GlmU. Besides, the relative enzymatic activity with Guanlyate kinase came out at 0.908 ± 0.068; with MurA it was 0.798 ± 0.071; with MurD, 0.589 ± 0.39; with MurF it was 0.948 ± 0.24; with RNA polymerase, 0.844 ± 0.071.
In the case of `O=C1OC(=O)[C@H]2[C@@H]1[C@H]1CC[C@H]2O1`, the relative enzymatic activity was found to be 0.864 ± 0.32 in the assay with DNA gyrase; 0.551 ± 0.09 with DNA helicase; 1.15 ± 0.085 with DNA ligase; 1.01 ± 0.012 in the assay with DNA polymerase; 0.811 ± 0.0082 in the assay with DNA primase; 1.07 ± 0.033 in the assay with GlmU. The relative enzymatic activity with Guanlyate kinase was 1.01 ± 0.066; with MurA it was 0.734 ± 0.16; in the assay with MurD it was 0.606 ± 0.38; with MurF it was 0.979 ± 0.22; with RNA polymerase it was 0.888 ± 0.18.
In the case of `COc1cc(Cc2cnc(N)nc2N)cc(OC)c1OC`, the relative enzymatic activity was determined as 0.772 ± 0.45 in the assay on DNA gyrase; 0.617 ± 0.18 with DNA helicase; 1.12 ± 0.24 with DNA ligase; 1.36 ± 0.46 in the assay with DNA polymerase; 0.685 ± 0.15 in the assay with DNA primase; 1.009 ± 0.0036 with GlmU. Further, the relative enzymatic activity is 1.01 ± 0.05 with Guanlyate kinase; 0.706 ± 0.023 in the assay with MurA; 0.589 ± 0.4 with MurD; 0.569 ± 0.81 with MurF; 0.887 ± 0.074 with RNA polymerase.
For the compound `CON=C(C(=O)N[C@@H]1C(=O)N2C(C(=O)O)=C(CSc3nc(=O)c(O)nn3C)CS[C@H]12)c1csc(N)n1`, the relative enzymatic activity was 0.722 ± 0.42 in the assay with DNA gyrase; 0.448 ± 0.015 with DNA helicase; 0.961 ± 0.042 with DNA ligase; 1.05 ± 0.24 with DNA polymerase; 0.8 ± 0.022 in the assay with DNA primase; 0.861 ± 0.055 with GlmU. Moreover, the relative enzymatic activity with Guanlyate kinase came to 0.984 ± 0.11; in the assay with MurA it was 0.0646 ± 0.0061; with MurD, 0.568 ± 0.39; in the assay with MurF, 0.955 ± 0.25; in the assay on RNA polymerase it was 0.524 ± 0.35.
Turning to `CC1CCc2c(N3CCC(O)CC3)c(F)cc3c(=O)c(C(=O)O)cn1c23` (stereo not drawn), the relative enzymatic activity with DNA gyrase is 0.0257 ± 0.036; in the assay with DNA helicase it was 0.552 ± 0.1; with DNA ligase, 0.916 ± 0.018; with DNA polymerase it was 1.19 ± 0.29; in the assay with DNA primase, 0.8373 ± 0.0067; with GlmU, 0.9778 ± 0.0021. The relative enzymatic activity in the assay with Guanlyate kinase turned out to be 0.957 ± 0.071; with MurA, 0.8065 ± 0.0039; in the assay with MurD it was 0.566 ± 0.37; in the assay with MurF, 1.102 ± 0.0015; in the assay on RNA polymerase, 0.85 ± 0.059.
For the compound `CC(=O)On1cc(F)c(=O)[nH]c1=O`, the relative enzymatic activity in the assay with DNA gyrase came out at 0.636 ± 0.53; with DNA helicase it was 0.603 ± 0.23; with DNA ligase it was 0.979 ± 0.23; in the assay with DNA polymerase, 1.03 ± 0.18; with DNA primase it was 0.765 ± 0.056; with GlmU, 0.977 ± 0.015. Further, the relative enzymatic activity with Guanlyate kinase stood at 0.859 ± 0.015; with MurA, 0.673 ± 0.096; in the assay with MurD, 0.464 ± 0.59; with MurF, 0.933 ± 0.22; in the assay on RNA polymerase, 0.746 ± 0.13.
Take `COc1c(N2CC3CCCNC3C2)c(F)cc2c(=O)c(C(=O)O)cn(C3CC3)c12.Cl` (stereo not drawn): the relative enzymatic activity came out at 0.0344 ± 0.049 in the assay on DNA gyrase; 0.559 ± 0.16 with DNA helicase; 1.22 ± 0.1 with DNA ligase; 1.13 ± 0.18 in the assay with DNA polymerase; 0.682 ± 0.17 with DNA primase; 0.986 ± 0.039 with GlmU. Besides, the relative enzymatic activity with Guanlyate kinase was determined as 0.825 ± 0.096; with MurA it was 0.795 ± 0.041; with MurD it was 0.597 ± 0.41; in the assay with MurF it was 0.94 ± 0.19; in the assay on RNA polymerase, 0.868 ± 0.083.
For the compound `CCCC[P+](CCCC)(CCCC)Cc1ccc(NC(=O)[C@@H](Cc2ccc3ccccc3c2)N=C(NC2CCCCC2)NC2CCCCC2)cc1`, the relative enzymatic activity in the assay on DNA gyrase came out at 0.0368 ± 0.052; with DNA helicase, 0.0252 ± 0.0031; with DNA ligase, 0.897 ± 0.14; with DNA polymerase, 0.636 ± 0.1; with DNA primase it was 0.576 ± 0.037; with GlmU, 0.139 ± 0.0022. Moreover, the relative enzymatic activity was found to be 0.245 ± 0.019 in the assay with Guanlyate kinase; 0.0381 ± 0.0081 in the assay with MurA; 0.092 ± 0.023 with MurD; 0.108 ± 0.018 in the assay with MurF; 0.2596 ± 0.002 in the assay on RNA polymerase.
As to `CO/N=C1\CN(c2nc3c(cc2F)c(=O)c(C(=O)O)cn3C2CC2)C[C@@H]1CN`, the relative enzymatic activity stood at 0.0916 ± 0.13 in the assay with DNA gyrase; 0.4747 ± 0.0033 with DNA helicase; 0.891 ± 0.14 in the assay with DNA ligase; 0.53 ± 0.72 with DNA polymerase; 0.751 ± 0.05 with DNA primase; 0.979 ± 0.019 in the assay with GlmU. Also, the relative enzymatic activity in the assay with Guanlyate kinase came out at 0.738 ± 0.26; in the assay with MurA it was 0.631 ± 0.21; with MurD, 0.572 ± 0.38; with MurF it was 0.964 ± 0.17; with RNA polymerase, 0.807 ± 0.074.

These data come from the supplement of paper PMC9446081.
